Among the data in PubChem BioAssay are inhibition values, retold here.

For assay [1], the target named is Nuclear receptor coactivator 3 (Homo sapiens) (UniProt Q9Y6Q9). Put plainly: NCOA3 GAL4-fusion reporter inhibition – cell-based, luminescence, quadruplicate, confirmation (AID 588792;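 active = mean inhibition over 43.08%, the solvent-only control mean plus 3 SD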;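 note: 0% = DMSO treated cells and 100% = gossypol at 36 µM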). Conditions: HEK293 GAL4-SRC3 luciferase reporter, at 3.6 µM, active compounds read high.
Chain of Nuclear receptor coactivator 3 (Homo sapiens) (Q9Y6Q9 whole entry, looked up, the tested form may be a part): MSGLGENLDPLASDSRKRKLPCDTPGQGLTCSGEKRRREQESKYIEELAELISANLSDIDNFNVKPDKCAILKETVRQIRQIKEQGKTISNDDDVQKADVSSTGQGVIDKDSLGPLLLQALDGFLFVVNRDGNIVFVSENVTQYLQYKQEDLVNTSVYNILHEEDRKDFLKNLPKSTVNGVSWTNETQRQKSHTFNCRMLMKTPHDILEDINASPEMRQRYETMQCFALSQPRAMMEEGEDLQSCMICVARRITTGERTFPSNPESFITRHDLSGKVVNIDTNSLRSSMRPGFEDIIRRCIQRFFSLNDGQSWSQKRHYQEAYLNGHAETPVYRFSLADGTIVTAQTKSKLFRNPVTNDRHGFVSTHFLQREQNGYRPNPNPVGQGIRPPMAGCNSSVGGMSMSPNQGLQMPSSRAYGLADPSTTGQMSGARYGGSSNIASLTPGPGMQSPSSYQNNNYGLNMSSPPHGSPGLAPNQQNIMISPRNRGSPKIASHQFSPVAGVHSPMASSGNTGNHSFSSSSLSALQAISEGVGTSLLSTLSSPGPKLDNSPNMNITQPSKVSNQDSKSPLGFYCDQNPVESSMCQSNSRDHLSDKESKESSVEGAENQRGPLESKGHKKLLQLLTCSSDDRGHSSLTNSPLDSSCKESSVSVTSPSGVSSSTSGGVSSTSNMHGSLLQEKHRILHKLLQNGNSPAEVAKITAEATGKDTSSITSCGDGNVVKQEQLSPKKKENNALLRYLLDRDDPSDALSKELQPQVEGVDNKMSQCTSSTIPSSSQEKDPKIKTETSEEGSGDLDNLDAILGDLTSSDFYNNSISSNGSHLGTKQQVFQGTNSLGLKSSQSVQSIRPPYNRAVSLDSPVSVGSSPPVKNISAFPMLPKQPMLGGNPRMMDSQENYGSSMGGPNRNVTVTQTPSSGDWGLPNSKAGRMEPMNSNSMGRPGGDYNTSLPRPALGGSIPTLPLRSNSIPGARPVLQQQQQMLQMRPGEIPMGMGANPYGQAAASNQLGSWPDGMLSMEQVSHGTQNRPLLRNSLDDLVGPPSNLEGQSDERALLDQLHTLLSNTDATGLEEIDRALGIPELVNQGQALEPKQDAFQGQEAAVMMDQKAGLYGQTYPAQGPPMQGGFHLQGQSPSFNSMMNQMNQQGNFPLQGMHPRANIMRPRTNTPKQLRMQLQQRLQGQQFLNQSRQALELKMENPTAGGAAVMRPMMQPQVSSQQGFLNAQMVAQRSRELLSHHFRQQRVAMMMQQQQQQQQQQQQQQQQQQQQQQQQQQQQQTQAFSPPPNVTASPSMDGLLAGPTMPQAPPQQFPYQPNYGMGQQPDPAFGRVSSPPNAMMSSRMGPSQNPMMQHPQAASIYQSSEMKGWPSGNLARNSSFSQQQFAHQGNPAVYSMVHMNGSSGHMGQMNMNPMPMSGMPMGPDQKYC
Assay [2] has as its system transactivating tegument protein VP16 (Human herpesvirus 1), Gal4-VP16 luciferase reporter. As to the kind of experiment: repression of VP16-driven luciferase reporter – cell-based, luminescence, high throughput, counter-screen for SRC3 inhibitor project (AID 588794; in the data active = inhibition above about 30%). Conditions: mammalian cells, at 3.6 µM, active compounds read high. (In general: Reporter assays use an easily measured gene product as a stand-in for the process of interest.)

For assay [3], the target named is Nuclear receptor coactivator 1 (Homo sapiens) (UniProt Q15788). Put plainly: NCOA1 GAL4-fusion reporter inhibition – cell-based, luminescence, quadruplicate, confirmation (AID 588820).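 Note: 0% = DMSO wells and 100% = gossypol 36 µM treated wells.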 Conditions: HEK293 GAL4-SRC1 luciferase reporter, at 3.6 µM, active compounds read high.
Chain of Nuclear receptor coactivator 1 (Homo sapiens) (Q15788 whole entry, looked up, the tested form may be a part): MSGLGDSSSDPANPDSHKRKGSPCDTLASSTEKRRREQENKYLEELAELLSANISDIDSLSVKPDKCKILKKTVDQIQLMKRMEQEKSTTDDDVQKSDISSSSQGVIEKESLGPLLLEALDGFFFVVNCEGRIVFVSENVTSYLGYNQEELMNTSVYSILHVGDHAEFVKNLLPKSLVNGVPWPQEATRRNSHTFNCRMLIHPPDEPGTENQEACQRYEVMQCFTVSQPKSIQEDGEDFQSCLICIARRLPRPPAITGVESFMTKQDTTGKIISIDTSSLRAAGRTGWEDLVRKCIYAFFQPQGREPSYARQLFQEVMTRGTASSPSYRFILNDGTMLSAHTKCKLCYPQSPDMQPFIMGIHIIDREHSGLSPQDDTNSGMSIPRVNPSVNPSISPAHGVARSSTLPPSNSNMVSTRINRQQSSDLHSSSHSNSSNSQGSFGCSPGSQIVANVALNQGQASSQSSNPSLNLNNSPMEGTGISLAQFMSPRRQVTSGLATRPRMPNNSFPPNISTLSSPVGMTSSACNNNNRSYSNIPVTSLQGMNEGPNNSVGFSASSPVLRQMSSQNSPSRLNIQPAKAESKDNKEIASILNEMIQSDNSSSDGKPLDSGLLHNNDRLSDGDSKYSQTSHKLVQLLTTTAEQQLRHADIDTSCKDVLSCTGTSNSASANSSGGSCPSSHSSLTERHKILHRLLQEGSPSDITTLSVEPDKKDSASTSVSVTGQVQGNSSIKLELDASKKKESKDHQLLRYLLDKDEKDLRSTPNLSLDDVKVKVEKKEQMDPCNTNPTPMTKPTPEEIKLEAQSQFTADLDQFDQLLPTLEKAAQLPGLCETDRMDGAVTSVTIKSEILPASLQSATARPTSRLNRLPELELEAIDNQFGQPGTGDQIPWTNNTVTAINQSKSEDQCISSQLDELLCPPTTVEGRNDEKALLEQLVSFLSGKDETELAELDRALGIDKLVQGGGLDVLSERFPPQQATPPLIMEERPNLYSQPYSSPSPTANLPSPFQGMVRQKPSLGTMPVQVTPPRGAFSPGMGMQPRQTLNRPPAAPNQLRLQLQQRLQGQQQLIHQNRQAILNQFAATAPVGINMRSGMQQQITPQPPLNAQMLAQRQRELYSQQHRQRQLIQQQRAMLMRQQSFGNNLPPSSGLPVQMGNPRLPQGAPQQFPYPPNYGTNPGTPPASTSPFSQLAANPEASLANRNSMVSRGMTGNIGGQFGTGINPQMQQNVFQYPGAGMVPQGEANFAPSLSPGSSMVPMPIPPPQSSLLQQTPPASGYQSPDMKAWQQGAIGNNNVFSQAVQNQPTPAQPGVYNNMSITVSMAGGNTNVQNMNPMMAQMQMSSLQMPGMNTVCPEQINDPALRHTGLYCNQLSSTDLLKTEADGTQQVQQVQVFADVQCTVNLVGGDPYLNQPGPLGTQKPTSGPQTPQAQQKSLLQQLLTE
A short description of assay [4]: repression of VP16-driven luciferase reporter – cell-based, luminescence, high throughput, counter-screen for SRC1 inhibitor project (AID 588824; in the data active = inhibition above about 25%). Conditions: cell-based VP16 transactivation luciferase luminescence; at 3.6 µM; active compounds read high.
For assay [5], the system named is transactivating tegument protein VP16 (Human herpesvirus 1). As to the kind of experiment: compounds suppressing VP16-driven luciferase signal – cell-based, luminescence, single concentration, counter-screen for SRC2 inhibitor project (AID 652007; in the data active = inhibition above about 36%). Conditions: cell-based VP16 transactivation luciferase reporter, at 8.9 µM, active compounds read high. On the technique in general: A counterscreen serves to expose hits that act by an unwanted route or on another target.

The target in assay [6] is Nuclear receptor coactivator 2 (Homo sapiens) (UniProt Q15596). Put plainly: inhibition of GAL4-SRC2 driven luciferase expression – cell-based, luminescence, HEK293, triplicate, confirmation (AID 652008;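 active = mean inhibition above 46.5%, the solvent-only control mean plus 3 SD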;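 note: 0% = DMSO-treated cells and 100% = Gossypol at 36 µM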). Conditions: HEK293 GAL4-SRC2 luciferase reporter, at 8.9 µM, active compounds read high.
Chain of Nuclear receptor coactivator 2 (Homo sapiens) (Q15596 whole entry, looked up, the tested form may be a part): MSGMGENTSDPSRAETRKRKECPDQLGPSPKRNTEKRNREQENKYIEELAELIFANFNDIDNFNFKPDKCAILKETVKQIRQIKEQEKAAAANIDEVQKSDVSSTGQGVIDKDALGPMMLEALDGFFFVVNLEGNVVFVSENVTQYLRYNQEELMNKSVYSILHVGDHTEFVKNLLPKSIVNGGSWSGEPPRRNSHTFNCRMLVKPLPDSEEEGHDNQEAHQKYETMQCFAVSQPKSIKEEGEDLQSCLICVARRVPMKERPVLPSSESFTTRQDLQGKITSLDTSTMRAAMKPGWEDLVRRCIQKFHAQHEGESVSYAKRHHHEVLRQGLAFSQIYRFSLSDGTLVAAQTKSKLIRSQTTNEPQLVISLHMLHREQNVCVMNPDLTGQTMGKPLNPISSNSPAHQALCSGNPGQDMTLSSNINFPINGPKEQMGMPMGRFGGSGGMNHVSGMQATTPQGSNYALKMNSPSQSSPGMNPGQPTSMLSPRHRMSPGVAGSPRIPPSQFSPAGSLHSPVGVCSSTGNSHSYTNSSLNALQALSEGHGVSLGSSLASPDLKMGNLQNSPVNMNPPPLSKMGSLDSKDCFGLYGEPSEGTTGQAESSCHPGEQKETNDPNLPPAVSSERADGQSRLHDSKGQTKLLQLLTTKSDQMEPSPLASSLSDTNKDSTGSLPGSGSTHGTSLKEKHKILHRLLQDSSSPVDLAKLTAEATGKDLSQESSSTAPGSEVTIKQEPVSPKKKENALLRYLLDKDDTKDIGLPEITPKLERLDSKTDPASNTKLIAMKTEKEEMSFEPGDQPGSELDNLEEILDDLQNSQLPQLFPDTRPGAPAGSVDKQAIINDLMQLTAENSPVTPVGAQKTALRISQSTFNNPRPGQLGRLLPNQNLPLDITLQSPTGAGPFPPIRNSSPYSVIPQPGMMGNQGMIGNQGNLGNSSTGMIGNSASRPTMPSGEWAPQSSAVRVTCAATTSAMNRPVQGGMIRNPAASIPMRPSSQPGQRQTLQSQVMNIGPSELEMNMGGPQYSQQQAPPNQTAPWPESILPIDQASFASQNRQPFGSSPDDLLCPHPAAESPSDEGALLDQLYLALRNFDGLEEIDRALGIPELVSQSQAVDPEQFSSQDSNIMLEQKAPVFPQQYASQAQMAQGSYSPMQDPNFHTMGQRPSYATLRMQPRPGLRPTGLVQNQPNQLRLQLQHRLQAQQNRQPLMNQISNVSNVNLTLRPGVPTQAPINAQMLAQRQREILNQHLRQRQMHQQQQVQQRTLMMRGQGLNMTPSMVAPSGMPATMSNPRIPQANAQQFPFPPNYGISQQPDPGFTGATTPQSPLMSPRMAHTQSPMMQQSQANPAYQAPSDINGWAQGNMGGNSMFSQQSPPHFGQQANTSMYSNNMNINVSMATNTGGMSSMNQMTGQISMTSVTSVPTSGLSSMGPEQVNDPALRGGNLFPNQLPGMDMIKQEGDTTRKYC

Unmarked numbers belong to inactive results. The source made the active and inactive calls.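 Rule for the calls, unless noted: active = mean inhibition above 46.68%, the untreated control wells mean plus 3 SD; inactive = the rest.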

One may read the inhibition as the drop in the measured response relative to a control, in per cent. Consider `CC(C)(C)c1ccc(Oc2ccc(NC(=O)c3ccccc3C(=O)O)cn2)cc1`, for which the inhibition in assay [1] is 4.23%; in assay [2] it was 10.3%; in assay [3] it was 2.66%; in assay [4], 7.37%; in assay [5] it was 39.5% (active); in assay [6] it was 62.4% (active).

As to `CS(=O)(=O)Nc1ccc(-c2cnc3cccnn23)cc1`, the inhibition in assay [1] is 67.9% (active); in assay [2], 41.6% (active); in assay [3], 57.5% (active); in assay [4], 51.7% (active); in assay [5] it was -12.1%; in assay [6] it was 45.8%.

As for `Clc1ccc(-c2csc(=Nc3cccnc3)n2CCCn2ccnc2)cc1Cl`, the inhibition in assay [1] is 53.9% (active); in assay [2] it was 35.4% (active); in assay [3], 49.7% (active); in assay [4], 39% (active); in assay [5], 15.6%; in assay [6], 63.7% (active).

Regarding `Nc1ccccc1Nc1cccc(C(F)(F)F)c1`, the inhibition in assay [1] was 25.9%; in assay [2] it was 18.6%; in assay [3], -6.37%; in assay [4], 13.5%; in assay [5] it was 6.37%; in assay [6], 43.7%.

With `Cc1ccccc1C(=O)N1CCN(c2ccc(NC(=O)CSc3ccc(Cl)cc3)cc2)CC1`, the inhibition was 46.2% (active) in assay [1]; 45.8% (active) in assay [2]; 46.8% (active) in assay [3]; 38.8% (active) in assay [4]; 18.4% in assay [5]; 51.5% (active) in assay [6].

Turning to `CC1CCCCN1c1ncnc(N)c1[N+](=O)[O-]` (stereo not given), the inhibition in assay [1] is 61.7% (active); in assay [2], 35.2% (active); in assay [3], 50.6% (active); in assay [4], 36.8% (active); in assay [5], 4.43%; in assay [6], 44.8%.

With `Cc1[nH]ccc2c1[nH]c1cc(=O)ccc12`, the inhibition in assay [1] is 56% (active); in assay [2], 39.5% (active); in assay [3], 59.1% (active); in assay [4], 38.7% (active); in assay [5], 3.4%; in assay [6], 26%.

As to `Cc1ccc(OCC(=O)c2cc(C)n(-c3ccccc3)c2C)c([N+](=O)[O-])n1`, the inhibition in assay [1] is 38.5%; in assay [2], -20.9%; in assay [3], 29.1%; in assay [4], -31.4%; in assay [5], -12.8%; in assay [6], 83.3% (active).

Turning to `C/C(=N\Nc1ncnc2sc(C)c(C)c12)c1ccccn1`, the inhibition was 63.2% (active) in assay [1]; 70.1% (active) in assay [2]; 18.5% in assay [3]; 50.4% (active) in assay [4]; -48.8% in assay [5]; 1.02% in assay [6].

`COc1ccc(/C=C2\CC/C(=C\c3ccc(OC)c(OC)c3)C2=O)cc1OC`: the inhibition in assay [1] was 30.9%; in assay [2], 10.7%; in assay [3] it was 16.2%; in assay [4], 16.9%; in assay [5], 41.5% (active); in assay [6] it was 77.9% (active).

As for `Cc1nc2sc(C(N)=O)c(N)c2c2c1CCCC2`, the inhibition was 79.4% (active) in assay [1]; 47.5% (active) in assay [2]; 69% (active) in assay [3]; 51% (active) in assay [4]; 6.77% in assay [5]; 61.5% (active) in assay [6].

As to `COc1ccc(C(=O)CN2C(=O)c3ccccc3S2(=O)=O)cc1`, the inhibition was 57.4% (active) in assay [1]; 57.1% (active) in assay [2]; -21.8% in assay [3]; 55.6% (active) in assay [4]; 72.1% (active) in assay [5]; 78.4% (active) in assay [6].

As for `Nc1ccc2c(c1)OC1(CCCC1)O2`, the inhibition in assay [1] was 10.9%; in assay [2], 4.56%; in assay [3], -18.7%; in assay [4], 15.4%; in assay [5], -13%; in assay [6] it was 45.4%.

With `CC(C)(CO)CNc1ccn2nccc2n1`, the inhibition in assay [1] was 49.3% (active); in assay [2], 35.4% (active); in assay [3], 67.4% (active); in assay [4], 41% (active); in assay [5], -7.15%; in assay [6] it was 27.5%.

Consider `CC(C)(C)OC(=O)NCCCCCNC(=O)c1nc[nH]c1C(=O)NCCCCCNC(=O)OC(C)(C)C`, for which the inhibition in assay [1] is 5.02%; in assay [2], 13.7%; in assay [3] it was -20%; in assay [4], 35.1% (active); in assay [5], 24.2%; in assay [6], 34.1%.

`CCN(CC)Cc1c(O)ccc2c([N+](=O)[O-])c(C)n(-c3ccc(OC)cc3)c12`: the inhibition in assay [1] was 69% (active); in assay [2], 50.9% (active); in assay [3], 68.7% (active); in assay [4] it was 54.7% (active); in assay [5] it was 15.8%; in assay [6], 41.4%.

Consider `Cc1ccc(/C=C2\SC(=S)N(CCCC(=O)NC3CCCC3)C2=O)cc1`, for which the inhibition in assay [1] is 55.2% (active); in assay [2], 14.5%; in assay [3] it was 41.5%; in assay [4] it was 14.4%; in assay [5] it was 79.5% (active); in assay [6], 89.4% (active).

Consider `NNC(=O)c1cc2ccccc2cc1O`, for which the inhibition in assay [1] is 67.7% (active); in assay [2], 12.8%; in assay [3] it was 37.5%; in assay [4] it was 19.3%; in assay [5] it was 16.4%; in assay [6], 77.8% (active).

Take `c1cc(-c2cnc3cccnn23)c2cccnc2c1`: the inhibition in assay [1] was 65.8% (active); in assay [2], 42.7% (active); in assay [3], 57.9% (active); in assay [4], 40.2% (active); in assay [5] it was -9.33%; in assay [6], 26.5%.

As to `COc1cc2ccccc2ccc1=NO`, the inhibition is 60.1% (active) in assay [1]; 38% (active) in assay [2]; 56.5% (active) in assay [3]; 32.9% (active) in assay [4]; 19.7% in assay [5]; 59.6% (active) in assay [6].
